The list is not random: actives were taken first. Their share in the collection is about 2.7%.
TMEM16A act – activates or potentiates the mouse TMEM16A chloride channel | Q8BHY3 | HEK293 TMEM16A/YFP-H148Q/I152L, iodide quench fluorescence; hits give low values | B-score at 10 µM | 340,000 tested, 0.3% active | AID 623877;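 active means fluorescence-ratio B-score plate-corrected deviation score at least 3 library SD below zero, with starting fluorescence score within 5 deviations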;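 further: channel opened by trigger with iodide after compound preincubation; score built on the fluorescence ratio of max minus min over baseline; more negative score means more quench and so TMEM16A activation or potentiation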
ANO1 block – blocks the mouse calcium-activated chloride channel TMEM16A; Q8BHY3; HEK293 TMEM16A/YFP iodide influx fluorescence, ionomycin; normalized B-score (activity score, 25-100; higher = stronger inhibition) at 10 µM; 310,000 tested, 1.2% active; AID 588511;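 active means ratio plate-corrected score three or more library SD toward inhibition, starting fluorescence score within five deviations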;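 further: score derived from kinetic fluorescence span divided by baseline fluorescence per well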
PP1 inh – counter-screen for PP5 inhibitors: inhibitors of human PP1-alpha. 320,000 tested, 0.9% active. P62136. AID 2235. purified PP1alpha, OMFP fluorescence. inhibition, % at 6.7 µM;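 active means inhibition above the mean inhibition of all tested compounds plus 3 SD, computed separately for each screening campaign, cut at about 15% in these data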
Target sequence (P62136 whole entry, looked up): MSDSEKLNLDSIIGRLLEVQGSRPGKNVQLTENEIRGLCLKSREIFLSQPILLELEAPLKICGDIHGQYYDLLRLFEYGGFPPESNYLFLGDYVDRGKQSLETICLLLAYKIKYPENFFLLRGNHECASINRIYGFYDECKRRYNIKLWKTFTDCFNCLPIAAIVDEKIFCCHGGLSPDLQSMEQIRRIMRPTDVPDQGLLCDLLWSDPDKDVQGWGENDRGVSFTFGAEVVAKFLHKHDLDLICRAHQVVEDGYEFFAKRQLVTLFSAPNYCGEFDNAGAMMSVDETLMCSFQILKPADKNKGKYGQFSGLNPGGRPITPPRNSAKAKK
DNA FID counter – displaces DNA intercalator in HCV helicase counter-screen; 290,000 tested, 0.17% active; AID 1845; DNA fluorescent intercalator displacement, fluorescence; inhibition, % at 7.9 µM; in the data active means inhibition above about 37%;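 further: 0% = vehicle and 100% = reference compound; higher means more ethidium bromide displaced from hairpin DNA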
PP5 inh – PP5 (human) phosphatase inhibition; purified PP5c, OMFP substrate fluorescence; inhibition, % at 6.7 µM; 320,000 tested, 0.18% active; AID 1987;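 active means inhibition above the campaign's mean inhibition across all tested compounds plus 3 SD, cut at about 9.5% in these data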;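 further: 0% = DMSO only and 100% = 100 µM cantharidin control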
PREPL inhibitor – inhibitors of human prolyl oligopeptidase-like enzyme PREPL; Q4J6C6; recombinant PREPL, fluorescence polarization activity-based probe; inhibition, % at 5.96 µM; 320,000 tested, 0.68% active; AID 2751; in the data active means inhibition above about 43%;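 further: 0% = enzyme with DMSO and 100% = wells lacking enzyme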
* hit, by the source's call; i = inactive; x = no result given.

SMILES	TMEM16A act	ANO1 block	PP1 inh	DNA FID counter	PP5 inh	PREPL inhibitor
Cc1ccc(Nc2nc(-c3ccccc3)c(CC(=O)O)s2)cc1	i	i	-1	-4	4	58*
CCN(CC)P(=O)(c1ccccc1)c1c(C)nc2ccccn12 (stereo unspecified)	i	i	-3	-14	1	6
CS(=O)(=O)N1CCN(c2ccc(NC(=O)c3ccc(-c4ccc(Cl)cc4)o3)cc2)CC1	i	i	10	0	-1	8
Cc1ccnc(NS(=O)(=O)c2ccc(NS(=O)(=O)c3cc(Cl)ccc3Cl)cc2)n1	-29*	i	-2	-24	-4	3
CC(=O)C1CCC2C3CC(C)=C4CC(O)CCC4(C)C3CCC12C (stereo unspecified)	i	x	x	x	x	x
O=C1ON=C(c2ccccc2)/C1=C/c1ccc(-c2ccccc2[N+](=O)[O-])o1	-6.2*	25*	8	-5	3	1
Cc1cccc(-c2cc3nc(C)cc(NCCCN(C)C)n3n2)c1	x	i	-2	35	-1	26
CCCn1c(SC(C)C(=O)NCC2CCCO2)nc2cc(Cl)ccc2c1=O (stereo unspecified)	i	i	-5	x	0	8
N#CCCn1nc2c(c1N)CCC2	i	x	x	x	x	x
CCOC(=O)COc1ccc(S(=O)(=O)Nc2ccc3c(c2)OCO3)cc1	i	i	1	48*	2	24
Cc1ccc(-c2nc3c(Cl)cc(Cl)cc3c(=O)n2O)cc1	i	100*	17*	-10	1	21
CCOc1ccc(-c2cc(C(=O)NCCCN3CCOCC3)c3ccccc3n2)cc1	i	i	-1	19	1	2
O=C(NC1CCCC1)c1nc2c(nnn2Cc2ccccc2Cl)c(=O)[nH]1	i	i	13	-39	-1	4
Cc1ccc(NC(=O)CN(C)C(=O)CSc2nc3ccccc3c(=O)n2Cc2ccco2)cc1	i	100*	3	-20	6	-17
Cc1ccc(S(=O)(=O)c2nc(S(C)(=O)=O)sc2N2CCC3(CC2)OCCO3)cc1	i	i	-1	-43	0	-6
COC(=O)CCC(=O)OC1(C)C(=O)C2=CN(CCc3ccccn3)C(c3ccc(OC)cc3)=CC2=C(Br)C1=O (stereo unspecified)	i	i	13	x	9	44*
Cc1cc(N2CCN(C)CC2)nc2ccc(NC(=S)NCCCN3CCc4ccccc4C3)cc12	i	i	-1	41*	1	43
CCOC(=O)c1cnc2c(C)cc(Cl)cc2c1NCCCN1CCOCC1	i	i	-1	46*	3	-4
COc1ccc(/C=N/NC(=O)c2nn(-c3ccc(Cl)cc3)c(=O)c3c(N)scc23)cc1	i	i	17*	-16	2	25
COC(=O)Cn1c(CN2CCC(Cc3ccccc3)CC2)nc2c1c(=O)n(C)c(=O)n2C	i	25*	2	-44	2	5
CCCCCOc1ccc(C(=O)CCC(=O)N2CCCC2)cc1	i	i	-1	-35	-1	-6
CCc1ccc(OCCNC(=O)c2ccccc2SCc2ccc(F)cc2)cc1	i	i	3	-15	5	1
O=C(O)c1cccc2cccc(-c3c4ccc(=O)c(O)c-4oc4c(O)c(O)ccc34)c12	i	x	x	x	x	x
NS(=O)(=O)c1ccc(CCNC(=O)COC(=O)C2CCC2)cc1	-4.6*	i	4	-3	-1	24
CCOC(=O)N1CCC(NC(=O)C2CCCN(Cc3nc(-c4ccc(CC)cc4)oc3C)C2)CC1 (stereo unspecified)	i	25*	0	26	0	19
SMILES	TMEM16A act	ANO1 block	PP1 inh	DNA FID counter	PP5 inh	PREPL inhibitor
Cc1ccc(-c2nn3c(C)nnc3s2)cc1NC(=O)CSc1ccc(Cl)cc1	i	i	0	-6	3	-3
COc1cc(OC)c(C(=O)OCC(=O)N2CCN(S(=O)(=O)c3ccc(C)cc3C)CC2)cc1OC	i	x	x	x	x	x
CCc1ccc2nc(Nc3ccc(OC)cc3OC)c(C#N)cc2c1	i	i	-3	-2	1	1
COc1ccc(C2/C=C\CN(C(=O)Nc3ccccc3-c3ccccc3)CC(=O)N2Cc2ccc(F)cc2)cc1 (stereo unspecified)	i	i	16*	x	5	4
CSc1nc(SCC(=O)NC(c2ccccc2)c2ccccc2)c2c3c(sc2n1)CN(C)CC3	i	i	16*	19	3	22
O=S(=O)(c1ccc(Cl)cc1)N1CCN(S(=O)(=O)N2CCCCCC2)CC1	i	i	-2	0	-2	3
CSc1ccc(C=NNc2ccc(S(=O)(=O)Nc3ccccc3C(=O)O)cc2[N+](=O)[O-])cc1	i	x	x	x	x	43
O=C(COC(=O)Cc1ccc(-c2ccccc2)cc1)NCc1ccc(F)cc1	i	i	1	-16	1	13
O=C(Nc1ccc(Br)c2ccccc12)c1ccc2ccccc2c1O	i	100*	3	8	-1	17
COc1cc2nc(SCc3ccc(F)cc3)n(Cc3cccs3)c(=N)c2cc1OC	i	i	1	-6	5	26
CC1CN(S(=O)(=O)c2ccc(F)cc2)C(C)N1C(=O)N1CCOCC1 (stereo unspecified)	i	i	1	-5	1	8
CC(=O)OCC(=O)N1N=C(c2ccc3ccccc3c2)CC1c1ccccc1 (stereo unspecified)	i	i	4	-23	3	-45
Cc1ccc(N2CCN(c3ccc(C)cc3)C2c2cccnc2)cc1	i	25*	1	0	2	9
O=c1cc(CSc2nnc(-c3cccs3)n2Cc2ccccc2)nc2sc3ccccc3n12	i	100*	12	-34	2	11
C#CCOCCOCCOCCNc1nc(N2CCN(C(=O)[C@H](CCC(=O)O)n3cc(C(N)Cc4ccc(O)cc4)nn3)CC2)nc(N2CCN(C(=O)[C@H](CCC(=O)O)n3cc(C(N)Cc4ccc(O)cc4)nn3)CC2)n1 (stereo partly specified)	x	i	0	-41	2	-2
C/C(=C\c1cc2ccccc2o1)C1Nc2cccc3cccc(c23)N1	-18*	x	3	x	2	13
N#C/C(=C(/O)c1cccs1)c1nc2ccccc2[nH]1	i	i	1	-3	-1	77*
O=S(=O)(Nc1nccs1)c1ccc(Nc2nnc(-c3ccccc3)c3ccccc23)cc1	i	i	17*	-20	5	-7
COc1ccccc1CNCC(O)Cn1c2ccccc2c2ccccc21 (stereo unspecified)	i	i	3	23	4	9
Cc1ccc(-c2nnn(CC(=O)Nc3ccc(S(=O)(=O)N4CCC(C)CC4)cc3)n2)cc1	i	i	16*	5	3	-17
O=C(Nc1c2ccccc2nc2ccccc12)C(Cl)(Cl)Cl	i	i	2	38*	1	0
Cc1ccc(CNC(=O)COC(=O)Cc2ccc(-c3ccccc3)cc2)cc1	i	i	16*	-17	-6	-17
Cn1cc(C(=O)NCCN2CCN(c3cccc(Cl)c3)CC2)c2c3ccccc3n(C)c2c1=O	i	i	-3	0	3	46*
Nc1nc(CN2CCOCC2)cs1	i	i	-11	2	-6	2
CCCCN(C)CCNC(=S)Nc1ccc2nc(N3CCN(CC)CC3)cc(C)c2c1	i	i	0	46*	1	19
